# PKM2 activator – PKM2 (human) enzyme activation; P14618; purified PKM2, Kinase-Glo ATP luminescence, activation; response scale: 0% is enzyme alone, no compound; Potency, µM (top dose mostly 57.5 µM), for the others: top-dose activation, actives largely listed as activators; 260,000 compounds, 0.34% hits; AID 1631; active means well fitted activation curve with a large enough effect; inconclusive means small, poorly fitted or top-dose-only effect; inactive means no such curve, though single readings can be large or run the other way; further: potency means the concentration at half of the fitted maximal effect; on the % scale 0 is the no-effect control and ±100 the full control effect; nearly all actives have a fitted effect of over 55% in size
#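 Purified hPK-M2 (>95% pure) converted ADP (0.1 mM final) to ATP with 0.5 mM PEP in 50 mM imidazole pH7.2, KCl, MgCl2, Tween 20, BSA; 1 h at room temperature. ATP detected by Kinase-Glo luminescence.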
# CXXC DNA block – blocks binding of human MLL CXXC domain to DNA; Q03164; MLL-CXXC / FITC-HOXA9 DNA fluorescence polarization; Potency, µM (doses to about 115 µM), for the others: at the highest dose activity change, negative = inhibition, hits mostly inhibitors; 290,000 compounds, 0.037% hits; AID 2662; active means well fitted inhibition curve with a large enough effect in the polarisation, with a control signal flat, not every such curve was filed as active; inconclusive means small, poorly fitted or top-dose-only effect, or effect the other way, or a change in a side signal; inactive means no such curve, though single readings can be large or run the other way; the % refers to the polarisation; further: potency means the concentration at half of the fitted maximal effect
#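 Fluorescence polarization: 7 uM MLL-CXXC (stock) preincubated 5 min with compounds, then 50 nM fluorescein-HOX-A9 DNA (stock) added; 30 min ambient. Buffer 50 mM Tris-HCl pH 7.5, 50 mM NaCl, 1 mM DTT, 0.05% BSA.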
# Menin MLL FP FL – inhibitors of human menin-MLL interaction, wild-type MLL peptide; Fluorescence polarization, fluorescein-MLL peptide displacement from menin; FP activity change, % at 61.4 µM; 290,000 tested, under 10 active; AID 1766; active means well fitted curve in the direction sought with a large enough effect in the polarisation, not every such curve was filed as active; inconclusive means small, poorly fitted or top-dose-only effect, or effect the other way, or a change in a side signal; inactive means no such curve, though single readings can be large or run the other way; the % refers to the polarisation; further: % of control where 0% means no effect
# Menin-MLL TR inh – menin-MLL binding inhibition, Texas Red mutant peptide; Potency, µM (top dose mostly 61.6 µM), inactives show at the highest dose FP activity change, negative = inhibition, usual class: inhibitors; 270,000 compounds, 0.23% hits; O00255; Menin + Texas Red MLL mutant peptide, fluorescence polarization; active means well fitted inhibition curve with a large enough effect in the polarisation, with a control signal flat, not every such curve was filed as active; inconclusive means small, poorly fitted or top-dose-only effect, or effect the other way, or a change in a side signal; inactive means no such curve, though single readings can be large or run the other way; the % refers to the polarisation; further: potency means the concentration at half of the fitted maximal effect; % of control where 0% means no effect
# Target sequence (O00255 whole entry, looked up): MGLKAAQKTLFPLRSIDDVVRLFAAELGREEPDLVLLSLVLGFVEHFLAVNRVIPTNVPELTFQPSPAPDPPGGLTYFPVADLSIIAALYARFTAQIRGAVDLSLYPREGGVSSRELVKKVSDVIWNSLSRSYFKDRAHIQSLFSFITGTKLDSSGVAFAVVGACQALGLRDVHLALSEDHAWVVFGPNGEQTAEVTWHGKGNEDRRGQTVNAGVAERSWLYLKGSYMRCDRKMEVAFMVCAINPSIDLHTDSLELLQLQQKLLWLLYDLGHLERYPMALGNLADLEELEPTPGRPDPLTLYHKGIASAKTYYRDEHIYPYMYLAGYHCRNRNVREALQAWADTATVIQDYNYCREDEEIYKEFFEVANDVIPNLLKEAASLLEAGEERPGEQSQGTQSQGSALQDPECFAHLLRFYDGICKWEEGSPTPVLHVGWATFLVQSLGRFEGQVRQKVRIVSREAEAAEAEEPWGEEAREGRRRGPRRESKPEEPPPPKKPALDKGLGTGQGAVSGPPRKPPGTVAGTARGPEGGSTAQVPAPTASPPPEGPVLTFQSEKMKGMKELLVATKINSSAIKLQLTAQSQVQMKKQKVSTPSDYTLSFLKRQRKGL
# Starred values were filed as active, the others as inactive; ? = inconclusive; / = no result given; ! = not active in a repeat; [ ] = dose if it differs, or a comment. Sampled rows, rich in hits. Any-hit rate of the full collection: about 0.41%.
SMILES,PKM2 activator,CXXC DNA block,Menin MLL FP FL,Menin-MLL TR inh
CCC(=O)N1C2=C(c3ccccc3[C@@H]1CC(=O)Nc1ccc3ccccc3c1)[C@@H]1C(=O)N(c3ccccc3)C(=O)[C@@H]1[C@H](C)C2,-10%[11.5 µM],/,0[11.7 µM],?
COC(=O)CC1c2ccccc2C=C(/C=C/c2ccc3c(c2)OCO3)N1C(=O)OC (stereo unspecified),-1%[11.5 µM],/,3[11.7 µM],-14%[11.7 µM]
CC(=O)N1N=C(c2ccc(Cl)cc2)CC1c1ccco1 (stereo unspecified),25µM*,0%,4,/
NS(=O)(=O)c1ccc(NCC2COc3ccccc3O2)c([N+](=O)[O-])c1 (stereo unspecified),20µM*,0%,-8,25%
Cc1[nH][nH]c(=O)c1C(c1ccc(-c2ccc(F)cc2)o1)c1c(C)[nH][nH]c1=O,12%,-14%,2,?
C=CCOC(=O)C1(C(NC(=O)OC)c2ccccc2)C(=O)Cc2ccccc21 (stereo unspecified),/,/,-1,-4%
Nc1ccccc1NC(=O)c1ccc(CNC(=O)OCc2cccnc2)cc1,/,/,-2,4%
Cc1ccc(NS(=O)(=O)c2ccc3c(c2)CC(=O)N3)cc1C,14µM*,/,3,1%
CCOC(=O)C1=C(c2ccccc2)N=c2s/c(=C\c3ccc(O)cc3)c(=O)n2C1c1cccs1 (stereo unspecified),-2%,?,?,35µM*
Cc1cc2c(c(=O)n1Cc1ccccc1)C1O[C@](c3ccsc3)(Cc3ccccc31)O2,17%[11.5 µM],-5%[23 µM],?,22%[11.7 µM]
Cc1ccc(SCCc2cc[n+](CC(=O)c3ccccc3)cc2)cc1,10%,5%,-2,-15%
CC#CCN1c2ccccc2[C@]23C[C@@H](C(=O)OC)N(S(=O)(=O)CCCC)C2=NC(C(=O)OC)=C(C(=O)OC)[C@H]13,-3%[11.5 µM],/,-3[11.7 µM],0%[11.7 µM]
COc1ccc(NC(=O)CCNC(=O)C2CCN(S(=O)(=O)c3ccc(F)cc3)CC2)cc1OC,4.5µM*,-8%,1,4%
CC(C)n1c(SCC(=O)Nc2ccccc2)nc2c1c(=O)n(C)c(=O)n2C,14µM*,13%,5,9%
O=C(CSc1nnc2c3ccccc3c3ccccc3c2n1)Nc1ccccc1F,-3%,20%,5,?
COc1ccc(C2C3C=CCC(c4cccc(/C=C/c5ccccc5)c4)C3C(=O)N2Cc2ccccc2)cc1Cl (stereo unspecified),/,/,9,16%
CCCc1nc2sc3ccccc3c(=O)c2c(=O)n1Cc1ccco1,14µM*,1%,18,19%
COCCn1c(=O)c(-c2cccs2)nc2cnc(OCc3ccccc3)nc21,/,/,-8,18%
CCCCC/C=C\C/C=C\C/C=C\C/C=C\CCCCCC(=O)NCCCC(=O)O,/,/,-1,0%
NC1=CC(=O)c2cccc3cccc1c23,1%,?,?,-17%
O=C(NCc1ccc2c(c1)OCO2)C1CCN(S(=O)(=O)c2cccs2)CC1,8.9µM*,-1%,2,1%
Clc1ccc(-c2nc3cnccn3c2Nc2ccc3c(c2)OCO3)cc1,18%,5%,1,?
COc1ccc(-c2ccc(OC)c(C3C4C=CCCC4(C)C(=O)N3Cc3ccccc3)c2)cc1OC (stereo unspecified),/,/,-5,2%
O=C(c1ccc(NS(=O)(=O)c2cccc3cccnc23)cc1)N1CCCCC1,16µM*,1%,-3,-10%
O=C1C2C3C=CC(CO)(O3)C2C(=O)N1c1ccccc1-c1ccccc1 (stereo unspecified),32µM*,-2%,2,5%
SMILES,PKM2 activator,CXXC DNA block,Menin MLL FP FL,Menin-MLL TR inh
CN1CCc2c(sc(N)c2C(=O)O)C1,3%,1%,-22,-8%
Cn1c2ccccc2c2nnc(SCC(=O)Nc3cccc(C(=O)O)c3)nc21,/,8%,1,15%
CCNc1nc(-c2cc(C)n(Cc3ccco3)c2C)cs1,19%,12%,?,-4%
CN(C)/C=C(\C(=O)c1ccc(F)cc1F)c1nnnn1-c1ccccc1,16µM*,0%,0,3%
CC(=O)CCc1oc2ccc(NC(C)=O)cc2c1-c1ccc(C)o1,10µM*,0%,1,15%
O=S(=O)(c1ccc2c(c1)OCCO2)N1CCN(c2cccc(Cl)c2)CC1,2.8µM*,9%,3,-15%
Cc1ccc(S(=O)(=O)N2CCCN(S(=O)(=O)c3ccc4c(c3)OCCO4)CC2)cc1,0.35µM*,-1%,7,-2%
CCCc1nc2sc3ccccc3c(=O)c2c(=O)n1Cc1ccc(OC)cc1,15%,0%,11,/
Cc1nc2c([nH]1)c(=O)n(C)c(=O)n2Cc1ccco1,/,9%,?,16µM*!
CC/C=C\C/C=C\C/C=C\C/C=C\C/C=C\C/C=C\CCC(=O)O[C@H](COCCCCCCCCCCCCCCCC)COP(=O)([O-])OCC[N+](C)(C)C,/,/,1,-23%
Cc1cccc(NS(=O)(=O)c2ccc3c(c2)CCC(=O)N3)c1,4µM*,-6%,-4,24%
O=C(NCc1ccc(Cl)cc1)c1cc(-c2cccs2)on1,6%,6%,5,28µM*
N#Cc1cccc(-c2nc3cnc(Nc4ccccc4)nc3n(C[C@H]3CCCO3)c2=O)c1,/,/,?,28µM*
Cn1c2ccc(F)cc2c2nnc(SCC(=O)Nc3cccc(O)c3)nc21,0.32µM*,-2%,5,21%
CN(C)S(=O)(=O)c1ccc(C(=O)NCCN2C(=O)S/C(=C\c3cccnc3)C2=O)cc1,16µM*,2%,9,14%
O=c1oc2ccc(NS(=O)(=O)c3cccc4cccnc34)cc2s1,14µM*,-2%,-13,16%
COc1ccc(-c2cc(=O)c3c(O)cc(O[C@@H]4OC(COC5OC(C)C(O)C(O)[C@@H]5O)C(O)C(O)C4O)cc3o2)cc1 (stereo partly specified),/,/,2,-21%
COc1ccc(S(=O)(=O)N2CCN(S(=O)(=O)c3ccc4c(c3)OCCO4)CC2)cc1C,3.5µM*,-5%,-2,9%
Cc1cc(SCC(=O)OCC(=O)N2CCN(C(=O)c3ccco3)CC2)c(C)cc1Br,25µM*,-5%,1,-7%
CC(C)NC(=O)NC(=O)CSc1nnc(COc2ccccc2Cl)o1,1%,-5%,3,-1%
COc1ccc(N2C(=O)CC(Sc3ccccc3C(=O)O)C2=O)c([N+](=O)[O-])c1 (stereo unspecified),20µM*,-18%,-3,?
O=C(OOC(=O)c1ccccc1)c1ccccc1,/,9%,-7,-26%
COC(=O)CCC(=O)N1CCc2cc(S(=O)(=O)N3CCc4ccccc43)ccc21,13µM*,8%,1,-5%
CN1CCCN(S(=O)(=O)c2ccc3ccccc3c2)CC1,20µM*,1%,-2,1%
O=C(O)CCCN1C(=O)/C(=C\c2ccco2)SC1=S,-21%,8%,?,?
O=C(/C=C/c1ccc(/C=C/C(=O)Nc2ccc(C3=NCCN3)cc2)cc1)Nc1ccc(C2=NCCN2)cc1,/,/,-2,5%
N#CC(C#N)=C1c2cc(S(=O)(=O)NCCO)ccc2-c2ccc(S(=O)(=O)NCCO)cc21,1.3µM*,-1%,?,/
CS(=O)(=O)Nc1cccc(C2=NN(S(=O)(=O)c3ccccc3)C(c3ccco3)C2)c1 (stereo unspecified),22µM*,17%,1,?
COc1ccc(S(=O)(=O)N2CCC(C(=O)NCCC(=O)Nc3cccc(OC)c3)CC2)cc1,/,-4%,/,/

# Screening results: PubChem, National Center for Advancing Translational Sciences (NCATS)
